Pf Dd2 growth: Plasmodium falciparum Dd2 growth inhibition; Potency, µM (highest dose often 28.9 µM), usual class: inhibitors; 120,000 tested, 4.3% active; P. falciparum Dd2 growth, SYBR Green, 72 h; AID 1347417; active = well fitted inhibition curve with a large enough effect; note: nearly all actives have a fitted effect of over 65% in size
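Readout: SYBR Green fluorescence, 485 nm excitation, 535 nm emission, after ~16 h lysis at 37C. Before that, Dd2-infected red cells (2.5% hematocrit) grew 72 h with compound, 29 uM top final concentration.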
Of the large screens only hits and unclear results are named; the others gave an inactive call. Only a selection was taken, and hits are over-represented in it overall.

O=C(Nc1cccc(C(F)(F)F)c1)c1cc2nc(-c3ccco3)cc(C(F)(F)Cl)n2n1	none
CCOCCCNC(=O)N1CCC2(CC1)CC(N1CCOCC1)CCO2 (stereo not drawn)	none
Cc1cccc(Cn2c(=O)c(-c3noc(C)n3)c3n(c2=O)CCCCC3)c1	none
COc1ccc(N2CCN(c3nc(C(=O)NCc4cccc(C)c4)cs3)CC2)cc1	Pf Dd2 growth 3.2µM
COc1cc(OC)cc(-c2onc(C)c2C(=O)NCc2ccc(F)c(F)c2)c1	none
CNC(=O)c1noc([C@@H]2CC(F)(F)CN2Cc2cnn(C(C)C)c2)n1	none
O=C([C@@H]1C[C@H](Oc2ccccc2)CN1C(=O)c1ccccn1)N1CCOCC1	none
COc1ccccc1N1CCN(C(=O)C2CC(=O)N(c3n[nH]c4cccc(F)c34)C2)CC1 (stereo not drawn)	Pf Dd2 growth 7.1µM
Cn1c(C(=O)NCCc2ccccn2)nc2nc(-c3ccccc3)c(Cl)cc21	none
COc1ccc(Cl)cc1NC(=O)N(C)CC1CCOCC1	none
CCn1c2c(c(=O)n1Cc1ccccc1)CCN(C(=O)c1cccnc1)C2	none
CCCCc1cc(C[C@@H]2C[C@H](NC(C)=O)C2(C)C)no1	none
COc1ccc(-n2nc3c(N4CCCC(C(=O)NCCc5ccccc5C)C4)nnc(C)c3c2C)cc1 (stereo not drawn)	Pf Dd2 growth 8.9µM
COc1ccc(CCC(=O)N2CCOCCNC(=O)CC2)cc1	none
COCCCNC(=O)C1(C)CN(Cc2ccccc2)Cc2ccc(NCC(C)C)nc21 (stereo not drawn)	none
CCOc1ccc(C(=O)N2CC(c3nnc(-c4ccc(C)cc4)o3)C3(CCOCC3)C2)cc1 (stereo not drawn)	none
Cc1ncncc1C(=O)N1CCOC(CC(c2ccccc2)c2ccccc2)C1 (stereo not drawn)	none
CC(C)NC(=O)N1CCCC1c1nc(CCOCC2CC2)no1 (stereo not drawn)	none
CCC(=O)N1CCc2cc(Br)cc(S(=O)(=O)N3CCCC(C(=O)N(C)c4ccc(Br)cc4)C3)c21 (stereo not drawn)	Pf Dd2 growth 8.91µM
Cc1ccsc1C(=O)N1CCCN(c2cc(-c3ccc(Cl)cc3)[nH]n2)CC1	none
COc1ccc(CN2CCCCCNC(=O)CC2c2ccccc2)cc1Cn1ccnc1 (stereo not drawn)	Pf Dd2 growth 2µM
CC(C)CCN(C1CCOCC1)C1CCN(C(=O)c2ccncc2)CC1	none
CCN(CC)CCNC(=O)c1ccc2c(c1)sc1nc(-c3ccc(F)cc3)cn12	Pf Dd2 growth 3.2µM
Cc1ccccc1NC(=O)CSc1nc2ccc(NC(=O)c3ccco3)cc2s1	Pf Dd2 growth 11µM
CCc1ccc(S(=O)(=O)c2cn(C)c3cc(N4CCOCC4)c(F)cc3c2=O)cc1	none
CC(C)CN(C1CCOCC1)C1CN(S(=O)(=O)c2ccc(F)cc2)C1	none
O=C1NC(=NC2CCCCC2)C2(CCN([S+](=O)([O-])c3ccccc3)C2)N1c1cc(F)cc(F)c1 (stereo not drawn)	none
CC(=O)N1CCN(Cc2nc3c(n2Cc2ccccc2)C(=O)N(Cc2cccc(Cl)c2)CCN3)CC1	none
OCC1CN(C2CCC2)CC12CCN(C1CCC1)CC2 (stereo not drawn)	none
CN(CCC(O)c1ccccc1)Cc1cn(-c2ccccc2)nn1 (stereo not drawn)	Pf Dd2 growth 8.9µM
COc1cccc(CN2CCC([C@H]3[C@@H](OC)C(=O)N3C(C)C)CC2)n1	none
O=S(=O)(NCC1(COc2cnccn2)C[C@@H](O)[C@@H](O)C1)c1ccc(F)cc1 (stereo partly drawn)	none
NCc1ccc(-c2ccc(F)cc2)cc1	Pf Dd2 growth 10µM
O=C(Cn1nnnc1CN1CCOCC1)N1CCCC1c1ccc(F)cc1 (stereo not drawn)	none
Cc1nc2c(c(-c3ccc(O)cc3)n1)CN(Cc1ccccn1)CCC2	none
CC(=O)N1CCCN(C(=O)c2cnc3cc(C)nn3c2)CC1	none
CC(C)(C)n1nnnc1C1CC2(CCOCC2)C(=O)N1Cc1ccc(F)cc1Cl (stereo not drawn)	none
COc1cc(NC(=O)c2cc3c(N4CCSCC4)nc(C)cn3n2)cc(OC)c1OC	none
COC1CN(c2cccc(F)c2)C12CCN(C(=O)c1ccncc1)CC2 (stereo not drawn)	none
COCCNC(=O)c1ccc(OC2CCN(CCC(C)c3ccc(C)o3)CC2)c(Cl)c1 (stereo not drawn)	Pf Dd2 growth 4.5µM
Cc1cc(C)c(CNC(=O)c2cc(-c3ccc(CN(C)C)cc3)cc3ncn(C)c23)c(=O)[nH]1	none
Cc1ccc(-n2nc(C(=O)N3CCN(c4cc(Cl)ccc4C)CC3)c3c4ccccc4n(C)c3c2=O)cc1	none
CCCCCn1c(-c2cccc(C)c2)nc2ccccc21	none
c1ccc(Cn2cc(CN3CCCC3)c(-c3ccc4c(c3)OCO4)n2)cc1	Pf Dd2 growth 11µM
C/C=C(\C)CN1C[C@@H](NC(=O)Cn2ccnc2C)C[C@H]1C(=O)NCC	none
CCC(C(=O)N1CCN(C(=O)COc2ccccc2)CC1)n1cccn1 (stereo not drawn)	none
COc1cc(C(=O)NCC(c2cccnc2)N2CCc3ccccc3C2)cc(OC)c1OC (stereo not drawn)	none
CCOc1ccc(-c2cn3c(n2)sc2cc(C(=O)NCCCN4CCCCCC4)ccc23)cc1	Pf Dd2 growth 2.2µM
CSCC(=O)N1CC[C@H](NC(=O)NC(C)C)[C@H]1C(=O)N(C)CC(N)=O	none
COc1ccc(-c2noc(-c3nnn(-c4ccc(C(C)C)cc4)c3C)n2)cc1OC	Pf Dd2 growth 8.9µM
Cc1cc(=O)n(Cc2ccccc2)c2c1c(C)nn2-c1ccccc1	none
COc1cc2c(cc1OC)C(CNC(=O)c1ccco1)N(C(=O)Nc1cccc(F)c1)CC2 (stereo not drawn)	none
CCC(=O)N1C[C@@H](Oc2ccccc2)C[C@H]1C(=O)N1CCOCC1	none
Cn1ccc2c(C(=O)NCCc3cnc[nH]3)nc(-c3ccccc3)cc21	none
O=C(Nc1ccccc1F)N1CC2CCC(C1)N2CC1CCCC1	none
COCCN1C(=O)CO[C@H]2CN(c3nccc(OC)n3)C[C@H]21	none
O=C(c1ccc(Cl)cc1)N1CCC2(C1)C(=O)N(Cc1ccccc1)c1ccccc12 (stereo not drawn)	none
CN1C[C@H](O)C[C@H]1c1nnc2n1CCN(C(=O)Cc1ccccc1)CC2	none
Cc1ccc(NC(=O)Cn2ccn3nc(-c4ccc(F)cc4)c(CO)c3c2=O)cc1C	none
COc1ccc(N2CCN(C(=O)CCc3c(C)nc4cc(-c5ccc(Cl)cc5)nn4c3C)CC2)cc1	none
COc1ccc(C(=O)N2CCC3(CC2)N=C(c2ccc(Cl)cc2)NO3)cc1OC	none
Cc1ccccc1SC1CCN(c2cc(C3CC(O)C3)ncn2)CC1 (stereo not drawn)	none
O=C(Cn1cc2c(n1)CCCC2)Nc1cc(C(F)(F)F)ccc1Cl	Pf Dd2 growth 7.1µM
Cc1cnccc1CN(C)Cc1ccc2c(C)cc(=O)oc2c1	none
CC(=O)N1CCC(NC[C@H]2O[C@H](Cc3cc(COc4ccccc4)on3)CC[C@@H]2O)CC1	none
CC(C)CCN(C1CCOCC1)C1CCN(S(=O)(=O)c2cccnc2)CC1	Pf Dd2 growth 10µM
O=C1c2ccccc2CN1C1CCN([S+](=O)([O-])c2cccc(C(F)(F)F)c2)CC1	none
CC(=O)c1cc(C(=O)N2C[C@@H](C(=O)O)[C@H](c3ccccc3)C2)c(=O)[nH]c1C	none
O=C1c2c(nc(COc3cccnc3)n2Cc2ccccc2)NCCN1CCOc1ccccc1	none
CNC(=O)[C@@H]1C[C@H](Oc2cccnc2)CN1C(=O)CCc1c[nH]c2ccccc12	none

Assay outcomes deposited in PubChem by National Center for Advancing Translational Sciences (NCATS).
